Assay results from PubChem BioAssay AID493248 (Broad Institute, 2011).
The campaign covered roughly 2,300 compounds. About 1,400 (61%) were called active. Not shown: some 7% with an inconclusive outcome. No rule for the calls is given here. The set was probably picked from earlier hits. Not all results are given here. Entries with a potency or affinity are not part of this list.

Biological target: FAD-linked sulfhydryl oxidase ALR (Homo sapiens) (UniProt P55789)
Experiment: inhibitors of human ALR sulfhydryl oxidase, dose response, biochemical, H2O2 detection, luminescence, cherry-pick (AID 493248)
Conditions: purified ALR, DTT oxidation, H2O2 HRP-luminol luminescence; at 10 µM (top of the series)

FAD-linked sulfhydryl oxidase ALR (Homo sapiens), sequence (P55789 whole entry, looked up): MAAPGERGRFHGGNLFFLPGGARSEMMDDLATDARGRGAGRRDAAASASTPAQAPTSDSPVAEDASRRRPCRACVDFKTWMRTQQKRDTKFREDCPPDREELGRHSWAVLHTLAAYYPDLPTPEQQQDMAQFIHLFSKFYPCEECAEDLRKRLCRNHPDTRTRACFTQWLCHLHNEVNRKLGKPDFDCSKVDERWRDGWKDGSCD

SMILES	activity change, negative = inhibition
Cn1ccnc1SCc1cn2ccccc2n1	-1.35%
O=C(c1cc(-c2ccc(O)cc2)on1)N1CCN(c2ccccc2)CC1	418%
S=c1[nH]ncn1NCc1ccc(Cl)cc1Cl	-23.3%
Cc1cc(-c2n[nH]c(=S)n2/N=C/c2cccc([N+](=O)[O-])c2)n[nH]1	-55.9%
COc1cc(/C=C2\SC(=S)N(NC(=O)c3cccnc3)C2=O)ccc1O	-97.7%
Cc1nnc(Nc2ccc3c(c2)OCO3)c2ccccc12	20.5%
Cc1csc2nc(CSc3ccc(Cl)cc3)cn12	-28.1%
c1ccc(Nc2c(-c3ccco3)nc3ccccn23)cc1	-67%
COc1ccc(-n2c(-c3ccc(OC)c(OC)c3)n[nH]c2=S)cc1	-27%
CCN1CC(c2ccccc2)C(c2ccc(Cl)cc2)=N1 (stereo not drawn)	-26.4%
O=C(Nc1cccs1)Nc1ccccc1Cl	-59.6%
CN1c2ccccc2Sc2cc(N)ccc21	-71%
O=C(O)C1C(c2ccccc2)C(C(=O)Oc2ccc(O)cc2)C1c1ccccc1 (stereo not drawn)	-97.2%
CN(C)c1ccc(/C=N/OC(=O)Nc2ccccc2)cc1	-22.3%
Fc1ccc(CN2C3=NCCN3c3ccccc32)cc1	-38.3%
CCCCN1C2=NC(c3ccccc3)CN2c2ccccc21 (stereo not drawn)	-14%
COc1cc(NC(=O)CN2C(=O)C(c3ccccc3)=NC2(C)C)cc(OC)c1	-10%
CCN(CC)S(=O)(=O)c1ccc(NC(=O)c2c(-c3ccccc3)noc2C)cc1	-1.33%
COc1cc(/C=N\NC(=O)c2ccc(Cn3cc(Br)c([N+](=O)[O-])n3)o2)cc(OC)c1O	-36.4%
CC(C)CC1(C(=O)O)NC(c2ccccc2O)C2C(=O)N(C(C)C)C(=O)C21 (stereo not drawn)	-7.77%
COc1ccc(CN2C(=O)C3C4C=CC(C4)C3C2=O)cc1 (stereo not drawn)	24.9%
COc1ccc(CNc2ccccc2)cc1Br	-3.19%
COc1ccc(NCc2ccc3c(c2)OCO3)cc1Cl	-12.5%
CCN(CC)c1ccc(NC(=O)CN2C(=O)CSc3ncccc32)c(C)c1	-11.2%
Cc1cc2nc3ccc(N(C)C)cc3nc2cc1N	-98.1%
CC1C/C(=N/NC(=O)c2cccc(F)c2)c2ccc(O)cc2C1 (stereo not drawn)	-63.8%

SMILES	activity change, negative = inhibition
CNC(=O)CN1C(=O)c2ccccc2S1(=O)=O	14%
COc1ccc(-c2csc(Cc3nnc4n3CCCCC4)n2)cc1OC	-2.63%
CCN1CCn2c3c(c4cc(C)ccc42)CCCC31 (stereo not drawn)	32.6%
Cc1cccc(NNC(=O)C(=O)NNc2cccc(C)c2)c1	-2.1%
CCc1oc2ccccc2c1C(=O)c1cc(Br)c(O)c(Br)c1	-16.5%
COC(=O)c1c(N)sc2c1CC(C)(C)OC2	0.616%
Cc1cc(C)cc(N(CC(=O)NCc2ccco2)S(=O)(=O)c2c(C)noc2C)c1	-11.1%
Cc1ccc(N(C)S(=O)(=O)c2cccc(C(=O)Nc3nnc(C4CC4)s3)c2)cc1	41.9%
CCSc1nnc(NC(=O)C2CCCN(S(=O)(=O)c3cnc[nH]3)C2)s1 (stereo not drawn)	4.79%
Cc1cc(C(=O)Nc2nc3c(C)cccc3s2)c(C)o1	-29%
COc1cccc(CNc2nc3ccccc3n2CCN2CCCCC2)c1	73.7%
Cc1[nH]oc(=O)c1N=Nc1c(Cl)cccc1Cl	-48.5%
O=S(=O)(c1cccs1)n1cnc2ccccc21	-2.54%
Cc1cc(Cc2ccc(N)c(C)c2)ccc1N	12.8%
C=CCSc1nnc2c(n1)OC(c1ccco1)Nc1ccccc1-2 (stereo not drawn)	-91.3%
COC(=O)c1ccn(CC(=O)NC2CCCCC2)n1	-5.32%
COc1cc(C(=S)NC2CCCCC2)ccc1O	99.8%
CSc1nnc(-c2ccncc2)n1CCCN1CCCC1=O	69.3%
Cc1cc(C(=O)CN2C(=O)CCC2=O)c(C)n1Cc1ccccc1	-73.3%
N#CCC(=O)Nc1ccc(C(=O)NCCc2c[nH]c3ccccc23)cc1	-21.6%
CS(=O)(=O)N(CC(=O)NCc1ccccn1)Cc1ccc(Cl)cc1	128%
COC(=O)[C@@H](N)Cc1ccc(O)c(O)c1	-110%
Cc1cccn2cc(CNc3ccccc3)nc12	-7.4%
CC(=O)Nc1cccc(NC(=O)c2cccc(-c3ccc(O)cc3)c2)c1	64.6%
Cc1cc(C)n2nc(C(=O)N/N=C/c3ccc(O)cc3)nc2n1	-107%
S=c1[nH]nc(C2CCCCC2)n1/N=C/c1cccs1	-12.9%

SMILES	activity change, negative = inhibition
COc1cc(/C=N/N2C(=O)C3C4C=CC(CC4)C3C2=O)ccc1O (stereo not drawn)	-104%
Nc1nnnn1/N=C/c1ccc(O)cc1	-84.1%
CC(=O)c1cc(CC=C(C)C)c(O)cc1O	11.5%
O=C(Nc1nnc(-c2ccco2)o1)c1cccc(Cl)c1	-18.4%
Cc1cccc(C(=O)Nc2onc(C)c2C#N)c1	-51.1%
Cc1[nH]nc(-c2ccc(O)cc2O)c1-c1nc2ccccc2s1	368%
CC(C)c1ccc(NC2CCCN(C(=O)CCN3CCCC3=O)C2)cc1 (stereo not drawn)	-61%
O=C(CCc1ccncc1)N1CCCC(Nc2ccc(F)c(F)c2)C1 (stereo not drawn)	-11.3%
COc1ccc(NC2CCCN(C(=O)Cn3ccc(C)n3)C2)cc1OC (stereo not drawn)	108%
CC(C)N1C(=O)C2C(c3ccccc3O)NC(C)(C(=O)O)C2C1=O (stereo not drawn)	4.76%
CCc1c(C(=O)NCc2cnn(C)c2)csc1C	-7.16%
Cc1cccc(CSc2nn3c(=O)c(C)nnc3s2)c1	-99.2%
Cc1ccc(CNC(=O)C(NS(=O)(=O)c2ccc3nc(C)sc3c2)C(C)C)cc1 (stereo not drawn)	40.5%
Cc1nc2ccc(S(=O)(=O)NC(C(=O)Nc3nccs3)C(C)C)cc2s1 (stereo not drawn)	-35.5%
COc1ccc(NC(=O)CNS(=O)(=O)c2ccc3nc(C)sc3c2)c(OC)c1	-62.8%
C/C(=N\NS(=O)(=O)c1ccc(Cl)cc1)c1ccc(O)cc1	-79.4%
Cc1cc(NC(=O)Nc2cccc(C)c2C)no1	-49%
O=C(Nc1ccccc1N1CCCC1)c1cccnc1	-34.6%
CC(=O)Nc1cccc(N=NN2CCCCC2)c1	26.8%
CC(=O)Nc1ccc(S(=O)(=O)NNC(=O)c2cccc(Cl)c2)cc1	-37.6%
Cc1cc(NC(=O)c2ccoc2C)ccc1Br	-11.3%
CCc1nnc(NS(=O)(=O)c2ccc(NC(=O)OC)cc2)s1	-99.5%
COc1ccc(S(=O)(=O)Nc2nc3ccccc3nc2Nc2cccc(C(=O)O)c2)cc1	-80.5%
Cc1nc2ccc(Br)cn2c1NC(C)(C)C	15.9%
O=C1CSC(c2ccccc2)N1c1ccc([N+](=O)[O-])cc1 (stereo not drawn)	-50.9%
COc1ccc(C2SCC(=O)N2Cc2ccccc2)cc1 (stereo not drawn)	-33.1%
